The values below come from the supplement of paper PMC10941209.

Molecules are shown by their SMILES.

This assay deals with HFF. Description: cell viability relative to DMSO control; higher = less cytotoxic. Conditions: 1 µM; 72 h. The method, then: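 Single-dose cytotoxicity screen of the MMV Pandemic Response Box at 1 uM on human foreskin fibroblasts (HFF), 72 h at 37 C. Viability measured by MTT (OD 550 nm) and normalised to the DMSO control (% survival).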
The compound `CCc1cc(Nc2cc(=O)n(CCN3CCN(C(=O)c4ccccc4)CC3)c(=O)[nH]2)ccc1C` returned a cell viability of 68.7%.

Turning to `CCCC(=O)OCCc1ccccc1`, the cell viability was 65.3%.

`CC(C)N(c1cc(-c2ccccc2)sc1C(=O)O)C(=O)[C@H]1CC[C@H](C)CC1`: the cell viability was found to be 67.5%.

`O=C(CP(=O)(O)O)NCCc1cccc(Oc2ccccc2)c1` returned a cell viability of 65.7%.

Consider `C=C[C@]1(C)C[C@@H](OC(=O)CS[C@@H]2C[C@H]3CC[C@@H](C2)N3C)[C@]2(C)[C@H](C)CC[C@]3(CCC(=O)[C@H]32)[C@@H](C)[C@@H]1O`, for which the cell viability amounted to 72.2%.

In turn, `COc1ccc(C)cc1NC(=O)c1ccc(S(=O)(=O)N2CCCCC2)cc1` showed a cell viability of 76.4%.

For `CCC[C@@H]1C[C@@H](C(=O)N[C@@H]([C@H]2O[C@H](SC)[C@H](O)[C@@H](O)[C@H]2O)[C@H](C)Cl)N(C)C1`, the cell viability turned out to be 66.8%.

`COc1cc(NC(=O)CN2C(=O)NC(c3ccccc3)(c3ccccc3)C2=O)cc(OC)c1` gave a cell viability of 61%.

The compound `Nc1cnn(C2OC(CO)C(O)C2O)c(=O)n1` (centres undefined) showed a cell viability of 63.5%.

In turn, `O=C(Nc1ccc(N2CCN(C(=O)c3ccccc3)CC2)cc1)c1ccc2c(c1)OCO2` came in with a cell viability of 60.1%.

`O=C(c1ccc(F)cc1)N1CCN2C(=O)c3ccccc3C12c1ccccc1` (centres undefined) displayed a cell viability of 63.3%.

As to `CS(=O)(=O)c1ccc(Oc2ccc(Cl)cc2)cc1`, the cell viability is 69.7%.

Take `COCCn1cnc2c(O)nc(Nc3ccccc3)nc21`: the cell viability amounted to 61%.

In turn, `CC(C)=CCC/C(C)=C/CNCCNC1C2CC3CC(C2)CC1C3` (centres undefined) showed a cell viability of 80.2%.

The compound `CC1CN(c2ncnc3c2c(-c2ccccc2)cn3-c2ccc(F)cc2)CC(C)O1` (centres undefined) had a cell viability of 75.3%.

The compound `Fc1ccc(-n2cc(Cn3c(-c4cccc(F)c4)nc4ccccc43)nn2)cc1` gave a cell viability of 71.1%.

`O=C(/C=C\n1cnc(-c2cc(C(F)(F)F)cc(C(F)(F)F)c2)n1)NNc1ccccn1` gave a cell viability of 62%.

Regarding `CC(=O)Nc1cc(NS(=O)(=O)c2ccc(Cl)cc2)cc2c(Cl)[nH]nc12`, the cell viability worked out at 67.2%.

Regarding `O=C(CCc1ccc2c(c1)OCO2)NCc1ccc(-c2ccccc2F)cc1`, the cell viability amounted to 65.7%.
